Laboratory results from PubChem BioAssay (EPA / NIEHS).
Activity calls are given as the source filed them. How the source made its calls: active means hit-call score of the fitted dose curve at least 0.9, where 1 is the maximum; inactive means score below 0.9.

assay: APR_HepG2_p53Act_24hr: Apredica 24-hour HepG2 Assay for p53 Activation (AID 2282913); settings: high-content imaging, actives raise or lower the signal
Experimental: APR_HepG2_24hr is a cell-based, multiplexed-readout assay that uses HepG2, a human liver cell line, with measurements taken at 24 hours after chemical dosing in a 384-well plate.APR_HepG2_p53Act_24hr is one of 10 assay component(s) measured or calculated from the APR_HepG2_24hr assay. It is designed to make measurements of dna content, a form of viability reporter, as detected with fluorescence intensity signals by HCS Fluorescent Imaging technology.Data from the assay component APR_HepG2_p53Act_24hr was analyzed into 1 assay endpoint. This assay endpoint, APR_HepG2_p53Act_24hr, was analyzed with bidirectional fitting relative to DMSO as the negative control and baseline of activity. Using a type of viability reporter, measures of protein for gain or loss-of-signal activity can be used to understand the signaling at the pathway-level as they relate to the gene TP53. Furthermore, this assay endpoint can be referred to as a primary readout, because this assay has produced multiple assay endpoints where this one serves a signaling function. To generalize the intended target to other relatable targets, this assay endpoint is annotated to the dna binding intended target family, where the subfamily is tumor suppressor.
Cells were treated with dimethyl sulfoxide (DMSO) as a solvent control at a final concentration of 0.5% v/v or with compounds in DMSO with a resulting final DMSO concentration of 0.5% v/v. Compound treatment was done at concentrations of 0.39, 0.78, 1.56, 3.12, 6.24, 12.5, 25, 50, 100, and 200 uM in duplicate on each plate. Cells were treated with compounds for 1, 24, or 72 hr. Carbonyl […] m-chloro-phenylhydrazone (CCCP) and taxol were used as positive controls for mitochondrial function and cytoskeletal stability, respectively; DMSO served as the negative control for this experiment. Cells were fixed by the direct addition of 50 uL formaldehyde in Hank's Balanced Salt Solution (HBSS) to a final concentration of 3.7%. After incubation in the fixation medium for 30 min at room temperature (293-298 K), cells were rinsed twice with HBSS and treated with cell permeabilization buffer (16 uL of 0.5% Triton X-100) for 10 min at room temperature (293-298 K) before labeling. For mitochondrial membrane potential and mitochondrial measurements, pre-fixed cells were incubated with 50 uL of MitoTracker Red CMXRos (Invitrogen) at a concentration of 250 nM for 30 min before fixation. In the remaining cases, post-fixed cells were labeled by incubation with a multiplexed mixture of primary antibodies in HBSS for 60 min at room temperature (293-298 K) to detect immunoreactivity of c-Jun (1:500), phospho-histone H3 (1:100), phospho-histone H2A.x (1:200), p53 (1:400), alpha-tubulin (1:200) and Hoechst 33342 (2 ug/mL). Cells were labeled for multiplexed imaging on two separate plates: a) Hoechst 33342, MitoTracker Red, phospho-histone H3, and alpha-tubulin, and b) Hoechst 33342, phospho-histone H2A.x, and c-Jun. A final rinse with HBSS (50 uL) was performed before analysis. The primary and secondary antibodies for the proteins were phospho-histone H3 (rabbit anti-phospho-histone H3 and FITC-donkey anti-rabbit IgG), phospho-histone H2A.x (mouse anti-phospho-histone H2A.x and FITC-donkey anti-mouse IgG), c-Jun (rabbit anti-phospho-c-Jun and Cy3-donkey anti-rabbit IgG), p53 (sheep anti-p53 and Cy5-donkey anti-sheep IgG), alpha-tubulin (mouse anti-alpha-tubulin and Cy5-donkey anti-mouse IgG). These antibodies are available as the CellCiphr HepG2 assay kit (Millipore).Digital images of each well were captured using a Cellomics ArrayScan VTI (Thermo Scientific Cellomics) (0.8 NA objective, 0.63x optical coupler, and XF-93 filter set) at 20x magnification. The images were acquired using the autofocus feature of the ArrayScan instrument, which entails the following steps. First, the camera focuses on channel 1 (Hoechst 33342), where nuclei are identified. Second, a Z offset of 1 um is used for capturing mitochondria (MitoTracker Red). […]

outcome, inactive:
Cn1c(=O)c2c(ncn2C)n(C)c1=O
CCn1nc(Cc2ccccc2)cc1C1CCN(C[C@H]2C[C@H](N(C)[C@@H](C(=O)O)C(C)C)C[C@@H]2c2cccc(F)c2)CC1
Cc1c(-c2cccnc2)c2ccccc2n1CCCCC(=O)O
O=c1[nH]c2ccc(S(=O)CCN3CCC(Cc4ccc(F)cc4)CC3)cc2o1 (stereo not given)
CC(=O)OC[C@H]1O[C@@](COC(C)=O)(O[C@H]2O[C@H](COC(C)=O)[C@@H](OC(C)=O)[C@H](OC(C)=O)[C@H]2OC(C)=O)[C@@H](OC(C)=O)[C@@H]1OC(C)=O
CCCCC(CC)COC(=O)c1ccc(C(=O)OCC(CC)CCCC)cc1 (stereo not given)
C[C@](N)(Cc1ccc(O)c(O)c1)C(=O)O
CC(C)(O)c1coc(S(=O)(=O)NC(=O)Nc2c3c(cc4c2CCC4)CCC3)c1
C1=CCCC=CCCC=CCC1
CC(C)CCCCCCOC(=O)c1ccc(C(=O)OCCCCCCC(C)C)c(C(=O)OCCCCCCC(C)C)c1
COc1ccc(-n2nc(C(F)F)cc2-c2ccc(S(C)=O)cc2)cc1 (stereo not given)
CCCCCCCCCCCCc1ccccc1
CC(C)=CCCC(C)=CC=O
COC(=O)CC(=O)OC
O=C(O)CC(O)C(=O)O (stereo not given)
CCCC(=O)OCC
C=CCCCCCCCCC(=O)O
O=P(OC(CCl)CCl)(OC(CCl)CCl)OC(CCl)CCl
Nc1cccc(N)c1
Fc1ccccc1[C@@H](F)COC1CCC(Nc2ncnc3[nH]ncc23)CC1 (stereo not given in full)
O=C(CCCCCCCCc1cccnc1)N1CCC(C=C(c2ccccc2)c2ccccc2)CC1
CNCc1ccc(NC(=O)c2c[nH]c3c2C(=O)CCC3)cc1
Nc1nc2ncc(CNc3ccc(C(=O)N[C@@H](CCC(=O)O)C(=O)O)cc3)nc2c(=O)[nH]1
CC(=O)c1ccc2c(c1)[C@H](NC(=O)c1ccc(F)cc1)[C@@H](O)C(C)(C)O2
CC(C)=CCC/C(C)=C/CO
CC(=O)OCCC(C)C
CN(C)c1ccc(Cc2ccc(N(C)C)cc2)cc1
CC(C)=CCC/C(C)=C\CO
COCCOc1cc2cc(C(=O)NC3CCN(C(C)C)CC3)n(CC(=O)Nc3ccc(Cl)cn3)c2cn1
CC[C@H]1OC(=O)[C@H](C)[C@@H](O[C@H]2C[C@@](C)(OC)[C@@H](O)[C@H](C)O2)[C@H](C)[C@@H](O[C@@H]2O[C@H](C)C[C@H](N(C)C)[C@H]2O)[C@](C)(O)C[C@@H](C)C(=O)[C@H](C)[C@@H](O)[C@]1(C)O
COC(=O)c1c(Cl)c(Cl)c(C(=O)OC)c(Cl)c1Cl
CC(C)=CCCC(C)CCO (stereo not given)
O=C(NS(=O)(=O)/C=C/c1ccccc1)c1ccc(F)cc1Cl

AC50, active:
Cc1[nH]cnc1C[C@H]1CCc2c(C)c3ccccc3n2C1=O 97 µM
CCOc1cccc(-n2cc(C(=O)N3CCN(c4cc(C(=O)O)c5ccccc5c4)CC3)nc2-c2ccc(C)cc2)c1 99.3 µM
CNS(=O)(=O)c1cc(C(=O)N2CCC(CCN3C4CCC3CC(n3c(C)nc5ccccc53)C4)(c3cccc(F)c3)CC2)c(Cl)cc1F (stereo not given) 72.7 µM
CCc1cc(SCc2sc(-c3ccc(C(F)(F)F)cc3)nc2CN2CCN(c3ccc(OC)cc3)CC2)ccc1OCC(=O)O 84 µM
Oc1ccc2c(c1)-c1ccccc1C2 100 µM
CCCCCCc1ccc(O)cc1O 104 µM
CCOC(=O)COc1ccc2c(c1)CC(NCC(O)c1cccc(Cl)c1)CC2 (stereo not given) 30.6 µM
